Compounds with a hit are over-represented: about 21% of the library has one in this group of screens.
Pf growth 96h: P. falciparum growth inhibition at 96 hour, primary screen for plastid delayed-death inhibitors. P. falciparum luciferase reporter growth, 96 h. Potency, µM (titrated, usually from 28.7 µM), for the others: at the highest dose activity change, negative = inhibition, usual class: inhibitors. 320,000 tested, 6.9% active; active = well fitted inhibition curve with a large enough effect; inconclusive = small, poorly fitted or top-dose-only effect, or another doubt; inactive = no such curve, though single readings can be large or run the other way; also: potency is read from the fitted curve at half-maximal effect; % is scaled to controls: 0 for no effect and ±100 for the full control effect
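Two parasite generations (96 h, 37 C, 5% CO2) of compound exposure in infected erythrocytes (0.05% parasitemia, 2% hematocrit). Luciferase-reporter P. falciparum; decreased luminescence indicates inhibited growth, aimed at apicoplast-acting delayed death.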
NS1 inh: blocks influenza NS1 protein function; Potency, µM (series often up to 46.1 µM), for the others: at the top dose activity, positive = more growth; AID 2326; 270,000 tested, 0.4% active; also: potency is read from the fitted curve at half-maximal effect; actives are rising curves; nearly all actives have a fitted effect of over 50% in size
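OD600 was taken as the measure of yeast growth restored by compound in an NS1-expressing S. cerevisiae strain. Cells had been washed out of glucose medium and diluted 1:100 into galactose -URA medium, pH 6.0.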
SARS PLP yeast: blocks SARS-CoV papain-like protease in a yeast assay; S. cerevisiae expressing SARS-CoV PLpro, growth rescue; Potency, µM (highest dose often 32.9 µM), for inactives: top-dose activity, positive = growth rescue, actives largely listed as activators; 330,000 tested, 0.19% active; AID 485353; also: potency is read from the fitted curve at half-maximal effect; 0% is about no effect; nearly all actives have a fitted effect of over 55% in size
CHX counter: affects cycloheximide protein synthesis inhibition readout, counter-screen | cell reporter, cycloheximide protein synthesis inhibition counterscreen | max response, % | 300,000 tested, 12% active | AID 2314; in the data active = max response mostly above about 13%, no sharp cut-off; inactive = mostly below about 14%; also: read at 38.3 µM for the half of the compounds with a filed dose; 0% is about no effect
Pf growth 48h: inhibits P. falciparum growth in the first generation, 48 h; Potency, µM (titrated, usually from 28.7 µM), for inactives: at the top dose activity change, negative = inhibition, most hits filed as inhibitors; P. falciparum luciferase growth in erythrocytes, 48 h; 310,000 tested, 5.9% active; active = well fitted inhibition curve with a large enough effect; inconclusive = small, poorly fitted or top-dose-only effect, or another doubt; inactive = no such curve, though single readings can be large or run the other way; also: potency is read from the fitted curve at half-maximal effect; % is scaled to controls: 0 for no effect and ±100 for the full control effect
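Luminescence readout; reporter = integrated firefly luciferase in P. falciparum. RBC culture at 2% hematocrit, 0.1% parasitemia final, 37 C/5% CO2; decreased signal taken as growth inhibition.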
Shiga toxin inh: inhibitors of Shiga toxin in Vero cells | Vero cells, Shiga toxin protein synthesis inhibition reporter | inhibition, % at 38.7 µM | 290,000 tested, 9.2% active | AID 2315; in the data active = inhibition mostly above about 28%, no sharp cut-off; inactive = mostly below about 43%; also: 0% is about no effect
Active calls of the source: *; i = inactive; ? = inconclusive; · = no result given. Unless noted, calls follow the shape of the full dose curve.

SMILES	Pf growth 96h	NS1 inh	SARS PLP yeast	CHX counter	Pf growth 48h	Shiga toxin inh
O=C(Nc1cc([N+](=O)[O-])ccc1O)c1ccc2c(c1)C(=O)N(Cc1ccco1)C2=O	60%	3%	0%	3	106%	19
CCOc1c2ccc(C(=O)NCCc3cccs3)cc2nn1CC	127%	-11%	5%	48*	0%	89*
CCOC(=O)c1sc(-c2ccc(F)cc2)cc1N	·	-4%	-12%	46*	142%	125*
Cc1cc(C)n(C2CC(=O)N(c3ccc(C)c(Cl)c3)C2=O)n1 (stereo not drawn)	-1%	7%	2%	-2	?	7
COc1ccc(/C(N)=N/OC(=O)c2cccs2)cc1OC	0%	2%	1%	2	14%	8
COCc1c(C(=O)OCC(=O)NCCN2C(=O)CSC2=O)oc2ccccc12	9%	-10%	-14%	-2	8%	-6
Cc1ccc(N(CC(=O)Nc2cc(Cl)ccc2Oc2ccccc2)S(C)(=O)=O)cc1C	8.3µM*	17%	1%	-3	·	-21
Cc1nn(C)cc1C(=O)/C=C/c1ccc([N+](=O)[O-])cc1	4.7µM*	3%	4%	11	13µM*	4
O=C(CSc1nnnn1Cc1ccccc1)Nc1cccc(F)c1	14%	-5%	0%	-3	40%	35
CCC(=O)N/N=C(\C)CC(=O)Nc1ccc(Cl)cc1	34%	-5%	6%	8	12%	10
Cc1ccccc1C(=O)NC(CC(C)C)C(=O)OCC(=O)c1c(N)n(C)c(=O)n(C)c1=O (stereo not drawn)	?	·	0%	-1	1µM*	-2
CCCCCCCCCCCCCCOS(=O)(=O)O	·	·	·	-6	·	-4
Cc1cc(Cl)ccc1NC(=O)CN(C)C1=NS(=O)(=O)c2ccccc21	-15%	·	-3%	·	-24%	·
Cc1ccc(N2C(=O)C3CCCN3C2=S)cc1Cl (stereo not drawn)	28%	-6%	-1%	1	-22%	9
S=C(Nc1ccc(Cl)cc1)NC1CCCCC1	-34%	-10%	-3%	41*	?	68*
COc1ccc2c(c1)CCC/C2=N/OC(=O)c1ccccc1OC	?	·	-15%	29*	0%	41
CC1=N/C(=C\c2ccc([N+](=O)[O-])cc2)C(=O)N1c1ccc(Br)c(C)c1	-1%	1%	8%	12	?	12
Cc1[nH]c(C)c(S(=O)(=O)N2c3ccccc3CC2C)c1C(=O)N1CCCCC1 (stereo not drawn)	15µM*	-7%	1%	-3	-11%	-2
CCC(=O)N1CCN(c2ccc(NC(=O)c3ccco3)cc2)CC1	-7%	-16%	2%	28*	73%	31*
O=C(Cc1ccc(S(=O)(=O)N2CCOCC2)s1)N(Cc1ccccc1)c1ccccc1	2.3µM*	·	-1%	·	9.3µM*	·
COc1ccc(CC(NC(C)=O)C(=O)NC2CCN(c3nc(C)cc(C)c3C#N)CC2)c(OC)c1 (stereo not drawn)	?	-19%	?	-2	-23%	3
Cc1ccc(CN(C(=O)c2cc(=O)c3cc(C)cc(C)c3o2)C2CCS(=O)(=O)C2)cc1 (stereo not drawn)	9.3µM*	-5%	-2%	-1	3.3µM*	-7
COc1cc(-c2nnc(SCC3(c4ccccc4)OCCO3)o2)cc(OC)c1OC	5.2µM*	-12%	1%	1	13µM*	11
C(=N/n1c2ccccc2c2ccccc21)/c1ccco1	·	-46%	-1%	10	22%	10
O=S(=O)(c1cccs1)N1CCN(S(=O)(=O)c2cccs2)CC1	?	-1%	1%	-2	17%	4
SMILES	Pf growth 96h	NS1 inh	SARS PLP yeast	CHX counter	Pf growth 48h	Shiga toxin inh
COc1cc(SC)ccc1C(=O)Nc1ccncc1	-17%	-8%	-4%	33*	-12%	50
O=C(CCCn1c(=O)oc2ccccc21)N1CCc2ccccc2C1	?	-6%	2%	27*	26%	38*
CCN1CCN(S(=O)(=O)c2ccc(S(=O)(=O)N(CC)Cc3ccccc3)cc2)CC1	?	-2%	1%	-1	13µM*	1
O=C(NC(N1CCOCC1)C(Cl)(Cl)Cl)c1ccco1 (stereo not drawn)	-168%	-35%	-2%	70*	155%	128*
COc1ccc(NC(=O)CCCC(=O)c2ccccc2)c(OC)c1	?	-4%	-1%	16*	?	21
Cc1[nH]nc2c1C(c1ccsc1)C1=C(CC(C)(C)CC1=O)N2 (stereo not drawn)	?	-1%	0%	-3	?	17
CCOC(=O)c1cccc(C2=CC(=O)C[C@H](c3ccc(Cl)cc3)C2)c1	?	·	1%	·	13µM*	·
COc1ccccc1NS(=O)(=O)c1cc(NC(=O)c2ccncc2)ccc1N1CCOCC1	15µM*	-3%	1%	-3	?	14
Cn1ccs/c1=N\C(=O)Nc1cccc(Cl)c1	208%	-7%	-4%	42*	154%	71*
Cc1ccc(-c2nnc(SCC(=O)NC3CCCC3)n2N)cc1	·	·	20%	·	·	·
O=C(CCOc1ccccc1)Nc1ccccc1F	4%	-6%	0%	32*	42%	74*
NC(=O)c1ccccc1NC(=O)CC12CC3CC(CC(Br)(C3)C1)C2	24%	10%	3%	-5	-3%	-2
CCOC(=O)c1snc2c(=O)[nH]cnc12	-1%	7%	3%	-4	5%	-6
CCOc1cc(-c2ccccc2)nc(N)n1	-8%	?	30%	49*	130%	106*
O=C(Nc1cc([N+](=O)[O-])ccc1Cl)C(Sc1ccccc1)c1ccccc1 (stereo not drawn)	7%	9%	-8%	-2	-6%	-3
Cc1c(C(=O)Nc2ccc3c(c2)OCCO3)sc2nc(-c3ccccc3)cn12	?	-24%	-23%	12	?	6
CCn1c2ccccc2c2cc(/C(C)=N/O)ccc21	42%	-40%	-19%	14	-1%	3
Cc1nnc(SCC(=O)Nc2ccc3c(c2)OCO3)n(N)c1=O	0%	·	0%	9	4%	27
COc1ccc(OC)c(NC(=O)COC(=O)c2n[nH]c3ccccc23)c1	-20%	·	-3%	·	?	·
Nc1ncc(P(=S)(N2CCOCC2)N2CCOCC2)s1	-5%	8%	0%	2	2%	-19
O=C(COc1ccc(Br)cc1Cl)NC(=O)NC1CCCC1	159%	·	0%	·	174%	·
CCCCCSc1nnc(-c2cc(Br)ccc2N)c(=O)[nH]1	?	-77%	-11%	-3	12%	-27
COc1cc(OC)cc(C(=O)OCC(=O)NC2CCCCCC2)c1	5%	·	-3%	·	8%	·

Assay outcomes from PubChem.
